Screening results from PubChem BioAssay.
HCV inh: qHTS Assay for Inhibitors of Hepatitis C Virus (HCV); hit rate 3.4% among 340,000; Potency, µM (top dose mostly 41.8 µM), for the others: top-dose activity change, negative = inhibition, hits mostly inhibitors; Huh7.5.1 HCVcc-Cre infection, luciferase reporter, 44 h; AID 651820, 2012; further: potency means the concentration at half of the fitted maximal effect
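Whole-lifecycle infectious HCVcc-Cre system; cells 1,000/well, compound then virus (~0.5 moi) added 4 h after plating, 44 h culture. Luciferase read 15 sec following 15 min substrate incubation, room temp.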
HCMV antiviral: qHTS Assay for inhibitors of the human cytomegalovirus (HCMV); HFF cells, HCMV-luciferase reporter, 72 h; active compounds read low; activity change, negative = inhibition, % at 57.5 µM; hit rate 4.5% among 410,000; in the data active means activity change below about -60%; inconclusive means no clear call, values can overlap the other calls; inactive means above about -39%
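Steps: HFFs plated, 16 h 37C; compounds added; HCMV-luciferase added to MOI 1 PFU/cell; 72 h 37C; OneGlo reagent, 5 min room temperature; luminescence read, normalized to controls.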
VACV Venus inh: qHTS for Stage-Specific Inhibitors of Vaccinia Orthopoxvirus: Venus Reporter Primary qHTS; hit rate 0.46% among 330,000; Vaccinia virus Venus reporter expression, fluorescence; Potency, µM (doses to about 36.5 µM), for inactives: top-dose activity change, negative = inhibition, actives largely listed as inhibitors; calls by dose curve; tested in A549 cells; further: potency means the concentration at half of the fitted maximal effect; nearly all actives have a fitted effect of over 30% in size
Giardia FBPA inh: qHTS Assay for Inhibitors of Fructose-1,6-bisphosphate Aldolase from Giardia Lamblia. A8B2U2. purified Giardia FBPA. Potency, µM (doses to about 59.6 µM), inactives show at the top dose activity, negative = inhibition, hits mostly inhibitors. hit rate 0.71% among 290,000; further: potency means the concentration at half of the fitted maximal effect; nearly all actives have a fitted effect of over 55% in size
Target sequence (A8B2U2 whole entry, looked up): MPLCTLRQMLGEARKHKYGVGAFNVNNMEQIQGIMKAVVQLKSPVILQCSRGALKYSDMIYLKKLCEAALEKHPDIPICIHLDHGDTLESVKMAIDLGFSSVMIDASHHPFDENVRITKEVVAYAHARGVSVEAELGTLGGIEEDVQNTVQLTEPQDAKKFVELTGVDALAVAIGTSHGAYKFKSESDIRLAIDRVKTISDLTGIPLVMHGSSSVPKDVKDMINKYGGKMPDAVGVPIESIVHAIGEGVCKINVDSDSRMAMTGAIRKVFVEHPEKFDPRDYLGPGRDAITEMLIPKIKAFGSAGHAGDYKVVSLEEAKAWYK
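Giardia FBPA (40 nM reagent) was preincubated 10 min at RT with compound (up to 57.5 uM final), then substrate plus GAPDH/TPI/NAD/arsenate coupling system with diaphorase/resazurin was added; resorufin fluorescence (525/598 nm) was read after 20 min.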
VACV mCherry inh: qHTS for Stage-Specific Inhibitors of Vaccinia Orthopoxvirus: mCherry Reporter Primary qHTS. Potency, µM (titrated, usually from 36.5 µM), for the others: at the highest dose activity change, negative = inhibition, hits mostly inhibitors. hit rate 0.63% among 310,000. Vaccinia virus mCherry reporter infection, fluorescence; calls by dose curve; tested in A549 cells; further: potency means the concentration at half of the fitted maximal effect; nearly all actives have a fitted effect of over 35% in size
FMDV inh: High Throughput Screening for Foot and Mouth Disease Virus Antivirals; FMDV antiviral cell-based qHTS; Potency, µM (doses to about 57.9 µM), without a hit: at the top dose activity change, negative = inhibition, actives largely listed as inhibitors; hit rate 1.2% among 410,000; AID 1159524, 2015; calls by dose curve; tested in HEK293T cells; further: read-out not given here; potency means the concentration at half of the fitted maximal effect; nearly all actives have a fitted effect of over 45% in size
Active calls of the source: *; i = inactive; ? = inconclusive; . = not tested or not shown; [ ] = another dose, or the depositor's remark. The list is not random: actives were taken first. Their share in the collection is about 7.5%. Unless noted, the call rests on the fitted dose curve; in most records, active means well fitted curve in the direction sought with a large enough effect; inconclusive means small, poorly fitted or top-dose-only effect, or another doubt; inactive means no such curve, though single readings can be large; an effect the other way counts as inactive or inconclusive. On the % scale 0 is the no-effect control and ±100 the full control effect.

SMILES	HCV inh	HCMV antiviral	VACV Venus inh	Giardia FBPA inh	VACV mCherry inh	FMDV inh
C[C@H]1CN([C@@H](C)CO)C(=O)CCCn2nncc2CO[C@@H]1CN(C)C(=O)c1ccncc1	.	23	-5%	.	-13%	-20%
Cc1ccc(S(=O)(=O)CCC(=O)N2CCN(c3ccc([N+](=O)[O-])cc3)CC2)cc1	13µM*	0	.	8%	.	?
Cc1ccc(CNC(=O)CCCCn2c(=O)[nH]c3ccsc3c2=O)cc1	2%	-33	.	8%	.	6%
O=C(Nc1ccccc1)c1cc(C2CCCN(C(=O)CCc3ccccc3)C2)on1 (centres undefined)	.	-18	-11%	.	-14%	31%
COc1ccc(/C=C2\SC(=S)N(CCCC(=O)N3CCN(C)CC3)C2=O)cc1	16%	-77*	-27%	0%	-19%	5%
O=C(Nc1ccc2c(c1)OCO2)C1Cc2c(-c3ccc4c(c3)OCO4)ccnc2O1 (centres undefined)	.	-62*	-18%	.	-9%	-27%
COc1ccc2c(OC)cc(-c3ccccc3)nc2c1	10µM*	-5	-15%	0%	-2%	-12%
CC(O)CNc1ncnc2nc[nH]c12 (centres undefined)	15%	-12	.	5%	.	-5%
CN(C)S(=O)(=O)c1ccc(NC(=O)N2CCN(c3cccc(C(F)(F)F)c3)CC2)cc1	11µM*	-79*	.	-9%	.	28µM*
Clc1ccccc1OCc1nnc(-c2ccccc2Br)o1	-8%	83	-5%	5%	-16%	66%
CO[C@H]1COC(=O)C/C=C\[C@H](C)[C@@H](OC)COC(=O)[C@H](C)COC(=O)C/C=C\[C@@H]1C	.	.	.	3%[12.9 µM]	.	.
COc1ccc(NC(=O)C2Cc3c(-c4cccc(C(N)=O)c4)ccnc3O2)cc1OC (centres undefined)	.	50	-1%	.	-7%	-14%
COCCN(CC(=O)Nc1ccccc1C(F)(F)F)C(=O)/C=C/c1cc(Cl)c2c(c1)OCCO2	-21%	-12	-24%	.	i	-10%
Cc1ccc(C)c(S(=O)(=O)c2nnn3c2nc(NCc2ccc4c(c2)OCO4)c2sccc23)c1	.	-79*	?	.	-26%	-8%
COc1cc(OC)cc(-c2cc3c(Nc4cccc(S(C)(=O)=O)c4)nccc3n2C)c1	.	-14	.	.	.	.
COc1cc(OC)c(OC)cc1CN1CCc2nc(N3CCN(c4ncccn4)CC3)ncc2C1	.	-71*	-30%	.	-28%	?
COc1cccc2c1Oc1ncccc1N(C(=O)Nc1cccc(Cl)c1)C2	.	-37	-23%	.	-19%	-17%
CCOc1ccc(CN2CCc3nc(N4CCN(c5ccccc5OC)CC4)ncc3C2)cc1OC	.	?	?	.	?	20µM*
Clc1ccc(-c2nn3c(C4COc5ccccc5O4)nnc3s2)cc1 (centres undefined)	3%	-99*	.	6%	.	19%
Oc1ccc(C(=S)N2CCCC2)cc1	14%	0	.	-15%	.	0%
COc1ccc(-c2ccc3c(c2)c(-c2cccs2)c(-c2cc(OC)cc(OC)c2)n3C)cc1	-3%	-5	-1%	.	i	-3%
CSc1nc2ncc(C(=O)O)c(N)n2n1	-13%	?	9%	0%	i	14%
Cc1ccc(C(=O)NC(CCc2ccccc2)C(=O)O)cc1 (centres undefined)	-4%	9	-5%	.	-13%	-4%
CCn1cc(CN2CCCC(C(=O)c3ccc(-c4ccccc4)cc3)C2)cn1 (centres undefined)	?	-61*	-19%	-2%	i	-9%
Cn1cc(CN2CCCC(C(=O)c3ccc(-c4ccccc4)cc3)C2)cn1 (centres undefined)	14µM*	-18	-16%	-5%	0%	8%
